# This is a sample that favours compounds with a hit; in the whole collection about 19% have one here.
# DT40 TDP1 CPT – DT40-hTDP1 cell growth loss with CPT. chicken DT40 Tdp1-/-;hTDP1 cells + 20 nM CPT, ATP luminescence, 48 h. Potency, µM (highest dose often 46.2 µM), actives largely listed as inhibitors. 12% of 420,000 active; further: nearly all actives have a fitted effect of over 55% in size
#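 Chicken DT40 Tdp1-/- cells complemented with human TDP1, 400 cells/well, exposed to compounds plus 20 nM camptothecin for at least 48 h at 37 C; viability read as ATP content by CellTiter-Glo luminescence.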
# TDP1 cell noCPT – qHTS for Inhibitors of human tyrosyl-DNA phosphodiesterase 1 (TDP1): qHTS in cells in absence of CPT. DT40 Tdp1-/- hTDP1 cells, no CPT, ATP luminescence, 48 h. Potency, µM (series often up to 46.2 µM), most hits filed as inhibitors. 15% of 420,000 active; further: nearly all actives have a fitted effect of over 55% in size
#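 Compound effects on proliferation are scored in DT40 Tdp1-/-;hTDP1 cells in the absence of CPT. ATP levels (CellTiter-Glo luminescence) are recorded after a ≥48 hr, 37 °C incubation.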
# KB-3-1 tox – kills parental KB-3-1 adenocarcinoma cells | KB-3-1 viability, CellTiter-Glo ATP luminescence, 72 h | Potency, µM (series often up to 46.1 µM), hits mostly cytotoxic | 1.4% of 400,000 active | AID 1347075; further: nearly all actives have a fitted effect of over 60% in size
#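 Cells are dispensed, compounds pinned in, plates held at 37 °C for 72 h, then CellTiter-Glo is added and luminescence read after 10 minutes. Cell line: parental KB-3-1 in phenol-red-free DMEM, 10% FBS.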
# KB-V1 MDR tox – kills drug-selected multidrug resistant KB-V1 cells. Potency, µM (top dose mostly 46.1 µM), hits mostly cytotoxic. KB-V1 MDR cells viability, CellTiter-Glo, 72 h. 3.4% of 400,000 active; further: nearly all actives have a fitted effect of over 60% in size
#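 Cells of the MDR subline KB-V1 are plated, dosed with compound at multiple concentrations, and incubated 72 h at 37 degrees C; CellTiter-Glo is then added and luminescence read after 10 min.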
# HT1080 IDH1KD tx – kills HT-1080 cells with IDH1 knockdown; HT-1080 IDH1 knockdown viability, ATP luminescence, 48 h; Potency, µM (doses to about 46.1 µM), actives largely listed as cytotoxic; AID 686971; 2% of 360,000 active
#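 Cytotoxicity counter-line: IDH1KD HT-1080, 48 h, CellTiter-Glo. Curves classed by r2, magnitude and activity.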
# HT1080NT lethal – kills 2HG-producing HT-1080-NT fibrosarcoma cells; Potency, µM (top dose mostly 46.1 µM), actives largely listed as cytotoxic; HT-1080-NT fibrosarcoma viability, CellTiter-Glo ATP luminescence, 48 h; 1.6% of 360,000 active;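 further: NT is the 2HG producing partner of a matched IDH1 knockdown line; nearly all actives have a fitted effect of over 55% in size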
#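 A 48-hour cytotoxicity screen used HT-1080-NT cells plated 2 hours before compound delivery. ATP-based CellTiter-Glo luminescence measured viability, normalized to DMSO and no-cell controls.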
# Hits are given with their value; - = inactive; ? = inconclusive; . = no result shown; [ ] = dose if it differs, or a comment. The call rests on the fitted dose curve; in most records, active means well fitted curve in the direction sought with a large enough effect; inconclusive means small, poorly fitted or top-dose-only effect, or another doubt; inactive means no such curve, though single readings can be large; an effect the other way counts as inactive or inconclusive.
SMILES,DT40 TDP1 CPT,TDP1 cell noCPT,KB-3-1 tox,KB-V1 MDR tox,HT1080 IDH1KD tx,HT1080NT lethal
Cc1c(/C=N/NC(=O)c2cccnc2)c2ccccc2n1Cc1ccccc1,12µM,7.3µM,?,-,?,?
COc1ccc2ccc(=O)oc2c1CC(=O)C(C)C,-,-,-,-,-,-
COc1cc(/C=N/Nc2nc(-c3ccc(S(=O)(=O)N(C)C)cc3)cs2)ccc1O,8.2µM,7.31µM,-,-,-,-
CCC(=O)N1CCc2cc(CNC(=O)C(CC)c3ccccc3)ccc21 (stereo not drawn),-,-,.,.,.,.
Cc1cc(/C=C2\SC(N)=NC2=O)c(C)n1-c1ccccc1,?,?,-,-,-,-
CSc1ccc(CN(C)CC(=O)NC(C)c2ccccc2)cc1 (stereo not drawn),-,?,-,-,-,-
O=C(NCCCc1nc2ccccc2[nH]1)c1ccc(F)cc1,-,-,-,-,-,-
CCN1C(=O)c2ccccc2S(=O)(=O)c2ccc(C(=O)NCc3ccc(F)cc3)cc21,?,23µM,-,-,.,.
COc1ccc(CNC(=O)C(c2cccs2)N(Cc2ccco2)C(=O)Cc2cccs2)cc1 (stereo not drawn),?,23.1µM,?,?,-,-
COc1ccc(-c2cnc(C)o2)cc1S(=O)(=O)Nc1ccc(OC(F)(F)F)cc1,-,-,-,-,.,.
Cc1nn(-c2ccccc2)c(N)c1N=Nc1ccccc1,?,20.6µM,?,?,?,?
CCOc1ccc(C(C)=O)cc1N1C(=O)C2C3C=CC(O3)C2C1=O (stereo not drawn),6.5µM,5.2µM,-,-,?,-[9.24 µM]
CCOc1ccc(NC(=S)Nc2ccc(C)c([N+](=O)[O-])c2)cc1,-,?,-,16.4µM,-,?
CNC(=O)c1ccc(NC(=O)C2CCN(c3ncnc4sc(C)c(C)c34)CC2)cc1,?,?,.,.,-,-
Cc1ccc(C)c(C(=O)N(Cc2nc(-c3ccc(Cl)cc3)no2)C(C)C)c1,?,18.4µM,-,-,-,-
COc1ccc(NC(=O)CCCc2nnc3n(C(C)C)c(=O)c4sccc4n23)cc1Cl,13µM,23.1µM,.,.,.,.
O=C(Nc1cc(Cl)cc(Cl)c1)c1cc(S(=O)(=O)N2CCc3ccccc3C2)ccc1F,?,?,-,-,.,.
CCOC(=O)C(=CNc1cc(C)nn1-c1ccccc1)C(=O)OCC,21µM,16µM,-,4.6µM,-,-
CCCCSc1nc(C)cc(SCC(=O)N/N=C/c2cccc(OC)c2O)n1,1.46µM,1.3µM,?,-,?,?
Cn1c(C(=O)N2CCCC(C(=O)NCc3cccs3)C2)cc2sccc21 (stereo not drawn),?,-,-,-,-,-
CCC/C=C/c1ccc(CN2C(C(C)C)C(=O)N(Cc3cn(Cc4ccco4)nn3)CCS2(=O)=O)cc1 (stereo not drawn),?,23.1µM,-,-,?,?
CCN(C(=O)c1ccc2c(c1)N(Cc1cccc(Cl)c1)C(=O)c1ccccc1S2=O)c1ccccc1 (stereo not drawn),?,16.4µM,?,-,.,.
O=C(O)CCCNc1cc(N2CCN(C(=O)c3ccco3)CC2)c2noc3c2c1C(=O)c1ccccc1-3,?,?,-,?,?,?
Cc1nn(CCCC(=O)NCCc2ccccc2)c(=O)c2nn(-c3ccccc3)c(C)c12,-,-,-,-,-,-
O=C(N/N=C\c1cc(Br)ccc1O)c1ccc(S(=O)(=O)N2CCCCC2)cc1,4.1µM,2.9µM,-,-,2.1µM,?
SMILES,DT40 TDP1 CPT,TDP1 cell noCPT,KB-3-1 tox,KB-V1 MDR tox,HT1080 IDH1KD tx,HT1080NT lethal
CCOc1ccc(C(C(=O)NCC2CCCO2)N(C(=O)c2snc(C(N)=O)c2N)c2ccc(F)cc2)cc1 (stereo not drawn),18µM,?,-,-,-,-
Cc1ccc2nc(NC(=O)CCNS(=O)(=O)c3ccc(Br)s3)sc2c1,-,-,-,18µM,?,?
O=C(NCc1ccc(F)cc1)c1cc2n(n1)C(C(F)(F)F)CC(C1CC1)N2 (stereo not drawn),?,?,-,-,-,-
O=[N+]([O-])c1ccc(Cl)c(S(=O)(=O)/N=C(/Sc2ccc(Br)cc2)c2ccccc2)c1,6.3µM,2.8µM,?,-,.,.
COc1cc(C(=O)OCc2cc(=O)n3nc(C4CCCCC4)sc3n2)cc(OC)c1OC,12µM,10µM,-,-,.,.
CC(=O)O[C@@H]1CC2C(C)(C)C(=O)C=C[C@]2(C)C2CC[C@]3(C)C(=CC[C@H]3C3CO[C@@H](C(C)(C)O)[C@H](O)C3)[C@@]21C (stereo partly drawn),?,-[9.04 µM],.,.,.,.
CN(Cc1ccco1)S(=O)(=O)c1nnc(NC(=O)c2ccccc2Cl)s1,?,?,-,?,-,-
Cc1nnc(SC(=O)N2c3ccccc3Sc3ccccc32)s1,13µM,10.3µM,-,?,7.08µM,8.91µM
O=C(Oc1ccccc1)N1CCC2(CCCN(c3ccncc3)C2)CC1,21µM,15µM,.,.,.,.
CCOC(=O)N1CCN(C(=O)c2ccc3c(c2)NC(=O)/C(=C\c2cccc(C)c2)S3)CC1,?,13µM,?,?,-,-
Cc1ccc(C)c(N(C(=O)c2snc(C(N)=O)c2N)C(C(=O)NCC2CCCO2)c2ccc(C)o2)c1 (stereo not drawn),16µM,10µM,-,?,-,-
CC(Nc1nc(-c2ccc(F)cc2)cs1)c1nc2cc(Cl)c(Cl)cc2n1CCCO (stereo not drawn),?,?,?,-,?,?
O=C(C1CCN(S(=O)(=O)c2ccccc2)CC1)N1CCCCC1,-,-,-,-,-,-
Cc1cc(Br)cn2c(Cc3ccsc3)c(C3CCCCC3)nc12,?,?,-,-,-,-
CCOC(=O)Cn1c(=O)oc2cc(S(=O)(=O)Nc3cc(OC)cc(OC)c3)ccc21,16µM,21µM,-,-,.,.
OCC(O)C1OC(c2ccccc2)OC(CO)C1O (stereo not drawn),-,-,-,-,-,-
COc1cccc(S(=O)(=O)Nc2ccc3c(c2)OCCO3)c1,?,?,-,?,-,-
O=C(CNC(=O)c1ccc(Br)o1)NCC(=O)OCc1ccccc1,-,-,-,-,-,-
Cc1cc(C2C(=O)NC(=O)C2=O)c(C)cc1Br (stereo not drawn),-,-,-,-,-,-
CN(C)C1=NCCN1CCc1cccc(F)c1,-,-,-,-,-,-
Cc1cccc(-n2ncc3c(N4CCN(c5ccccc5)CC4)ncnc32)c1,20.6µM,?,-,-,.,.
COc1cc(NC(=O)COC(=O)Cn2cnc3c2c(=O)n(C)c(=O)n3C)cc(OC)c1,-,-,-,-,-,-
O=C(CSc1cccc[n+]1[O-])c1cccs1,?,4.1µM,-,?,-,-
O=C(CCCN1C(=O)S/C(=C\C=C\c2ccccc2)C1=O)Nc1ccc(O)cc1,?,?,-,-,21µM,?
CCn1c(C)nc2cc(C(=O)NNC(=O)CN(C)S(=O)(=O)c3ccc(NC(C)=O)cc3)ccc21,-,-,-,?,-,-
O=[N+]([O-])c1ccc(C[n+]2cc(-c3ccccc3)n3c2CCCCC3)cc1,?,12µM,-,-,-,-

# Compound activity as filed in PubChem.
